This is a sample that favours compounds with a hit; in the whole collection about 1.7% have one here.
IDH1 R132H inh: blocks human mutant IDH1 R132H enzyme; IDH1-R132H enzyme, NADPH consumption, diaphorase/resazurin fluorescence; hit rate 0.093% among 390,000; AID 602179; O75874; Potency, µM (doses to about 76.6 µM), most hits filed as inhibitors; also: nearly all actives have a fitted effect of over 65% in size
Target sequence (O75874 whole entry R132H, stated change not applied): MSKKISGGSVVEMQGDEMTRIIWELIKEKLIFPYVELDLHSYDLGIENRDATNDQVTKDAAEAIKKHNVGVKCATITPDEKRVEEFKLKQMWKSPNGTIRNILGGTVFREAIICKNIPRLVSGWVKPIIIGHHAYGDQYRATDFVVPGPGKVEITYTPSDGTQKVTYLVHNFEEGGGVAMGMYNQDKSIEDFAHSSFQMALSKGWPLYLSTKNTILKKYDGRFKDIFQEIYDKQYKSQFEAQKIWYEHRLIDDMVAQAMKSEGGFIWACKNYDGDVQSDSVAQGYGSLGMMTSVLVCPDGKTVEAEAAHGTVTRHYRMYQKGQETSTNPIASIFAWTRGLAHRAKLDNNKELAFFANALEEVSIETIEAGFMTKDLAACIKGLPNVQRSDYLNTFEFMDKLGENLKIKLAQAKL
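IDH1-R132H (0.5 ug/mL dispensed) in pH 7.5 Tris buffer was preincubated 30 min with compound, then given a substrate mix of 0.016 mM NADPH and 2 mM alpha-KG for 80 min at room temperature; remaining NADPH was read by diaphorase/resazurin fluorescence.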
Anesthetic bind: binds horse apoferritin like a general anesthetic. P02791. apoferritin/1-aminoanthracene competitive binding, fluorescence. Potency, µM (highest dose often 77.5 µM), actives largely listed as inhibitors. hit rate 0.074% among 350,000. AID 485281; also: nearly all actives have a fitted effect of over 20% in size
Target sequence (P02791 2-175 limits assumed): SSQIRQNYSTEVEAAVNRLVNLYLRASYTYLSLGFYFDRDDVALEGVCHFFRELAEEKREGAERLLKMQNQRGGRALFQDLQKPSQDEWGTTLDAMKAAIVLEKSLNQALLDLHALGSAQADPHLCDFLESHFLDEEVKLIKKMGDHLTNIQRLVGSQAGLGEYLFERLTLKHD
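Apoferritin-based anesthetic binding model; compound displacement of fluorescent 1-AMA measured as endpoint fluorescence after 10 minutes at room temperature, scaled to free-ligand and complex controls.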
TrxR1 substrate: rat thioredoxin reductase 1 substrate activity; hit rate 0.01% among 390,000; Potency, µM (doses to about 114 µM); O89049; purified TrxR1 substrate turnover, NADPH consumption readout; also: nearly all actives have a fitted effect of over 50% in size
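Rat TrxR1, dispensed at 90 nM, was prereduced with 400 uM NADPH (final) for 5 min at ~22 deg C, then incubated with compound 15 min before 400 uM selenite. A first-read NADPH fluorescence drop versus no-compound background flagged substrates.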
Glioma ERSR ind: induces the endoplasmic reticulum stress response in human glioma cells | U87-MG GRP78 promoter luciferase reporter, 16 h | Potency, µM, most hits filed as activators | hit rate 0.02% among 420,000; also: series mostly up to about 76 µM; nearly all actives have a fitted effect of over 35% in size
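Stably transfected U87-MG glioma cells carrying a GRP78-based luciferase sensor; 16 h compound incubation. Luminescence end-point read 10 min after Bright-Glo addition at room temperature.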
TrxR1 inh: inhibitors of rat thioredoxin reductase 1. O89049. recombinant rTrxR1, NADPH fluorescence consumption, selenite substrate. Potency, µM (top dose mostly 114 µM), hits mostly inhibitors. hit rate 1% among 390,000. AID 588453; also: nearly all actives have a fitted effect of over 65% in size
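Rat TrxR1 (90 nM in the dispensed reagent) was pre-reduced with 400 uM NADPH for 5 min at room temperature, then incubated with compound for 15 min. After 400 uM selenite was added, NADPH fluorescence (Ex 340/Em 450 nm) was followed for 8 min.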
12-LOX inh: inhibitors of human 12S-lipoxygenase ALOX12 | P18054 | purified 12hLO, xylenol orange hydroperoxide absorbance | Potency, µM (doses to about 108 µM), usual class: inhibitors | hit rate 1.1% among 580,000 | AID 1671190
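Hydroperoxide product was detected by ferrous iron/xylenol orange as the 573 to 405 nm absorbance ratio. Arachidonic acid at 40 uM (final) was turned over for 30 min at room temperature by 150 nM human 12hLO, pH 7.0 Hepes buffer, after 15 min compound preincubation.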
Numbers stand for hits; . = inactive; ? = inconclusive; / = no result given; ! = repeats disagree; [ ] = remark or other dose. Calls follow the shape of the dose curve; as a rule, active = well fitted curve in the direction sought with a large enough effect; inconclusive = small, poorly fitted or top-dose-only effect, or another doubt; inactive = no such curve, though single readings can be large; an effect the other way counts as inactive or inconclusive.

SMILES	IDH1 R132H inh	Anesthetic bind	TrxR1 substrate	Glioma ERSR ind	TrxR1 inh	12-LOX inh
COc1ccc(C2C3=C(CC(C)(C)CC3=O)OC3=C2C(=O)CC(C)(C)C3)c(OC)c1	/	/	/	/	/	.
CC[C@]1(c2cccc(C)c2)C(=O)N(C(=O)OC)N1C(=O)OC	.	.	.	.	1.6µM	.
CCC(c1nnnn1C(C)(C)CC)N(CCCN1CCOCC1)Cc1cc2cccc(C)c2[nH]c1=O (centres undefined)	.	.	.	.	35µM	.
Cc1ncc(CO)c(/C=N/NC(=S)Nc2ccc(Cl)c(Cl)c2)c1O	?	.	.	.	?	45µM
CCCn1c(CN2CCN(C(=O)c3ccco3)CC2)nc2cc(S(=O)(=O)N(C)C)ccc21	.	/	.	.	20µM	.
CCOc1ccc2c(n1)CCN(C(=O)Nc1ccc(C)cc1C)C2	/	/	/	/	/	.
CCn1nccc1C(=O)N1CCC(N2C(=O)[C@H](OCCOC)[C@@H]2c2ccncc2)CC1	/	/	/	/	/	.
N#CCCn1cc(C(=O)CN2C(=O)C(=O)N(C3CCCC3)C2=O)c2ccccc21	.	/	.	.	.	?
CCC(Sc1nc2ncccc2c(=O)n1Cc1ccccc1)C(=O)Nc1ccc(OC)cc1 (centres undefined)	/	/	/	/	/	.
CCn1c(CN2CCN(c3ccc(OC)cc3)CC2)nc2cc(S(=O)(=O)N(C)C)ccc21	.	.	.	.	.	.
CC(c1ccc(-c2ccc(=O)n(C)n2)cc1)N1CCCCC1 (centres undefined)	/	/	/	/	/	.
COc1ccc(C2=NN(C(=O)c3ccccc3)C(c3cccc([N+](=O)[O-])c3)C2)cc1 (centres undefined)	.	.	.	.	.	.
CC1CCN(S(=O)(=O)c2ccc3nc(N4CCN(c5ccccc5F)CC4)ccc3c2)CC1	.	.	.	.	.	?
O=C(Nc1ccccc1)N[C@H]1[C@H](O)[C@@H](N2CCN(c3ccccc3)CC2)[C@@H]2OC[C@H]1O2	/	/	/	/	/	112µM
CC(=O)Nc1ccc(C=NNc2ccc(S(=O)(=O)Nc3ccccc3C(=O)O)cc2[N+](=O)[O-])cc1	.	/	.	.	.	?
COc1ccc(C2/C=C\C(c3ccc(OC)cc3)N(Cc3ccc(F)cc3)C(=O)C(=O)N2Cc2ccc(F)cc2)cc1 (centres undefined)	/	.	/	.	/	/
CC(C)(C)c1ccc(-c2cc(C[C@H]3CNCC[C@H]3CC(=O)NC3CCCCC3)no2)cc1	/	/	/	/	/	32µM
O=C(NCC1CC1)C1=COC2=NC(=O)N(Cc3cccc(Cl)c3)CCN12	/	/	/	/	/	.
COc1ccc([C@@H]2C[C@H](c3ccccc3)Oc3cc(C)cc(C)c32)cc1	.	.	.	.	.	1.12µM
Cc1cc(O)c(C(c2ccccc2)N2CCCCC2)c(=O)n1Cc1ccco1 (centres undefined)	.	.	.	.	.	.
O=C(COC(=O)CC1CC2CCC1C2)NC(=O)NCc1ccco1 (centres undefined)	.	13µM	.	.	.	.
Cc1ccc(-n2ncc(C(=O)N3CCN(C(=O)c4ccco4)CC3)c2C2CCN(C(=O)OC(C)(C)C)CC2)cc1C	.	.	.	.	28µM	.
O=S(=O)(c1ccc2c(c1)OCCO2)c1nc(-c2ccccc2)oc1NCCN1CCOCC1	/	/	/	/	/	25µM
CC(=O)Nc1ccc(S(=O)(=O)N2CCN(C(=O)C3COc4ccccc4O3)CC2)cc1 (centres undefined)	.	.	.	.	.	.
NC(=S)N/N=C1/CCSc2ccc3ccccc3c21	.	?	.	.	.	20µM
SMILES	IDH1 R132H inh	Anesthetic bind	TrxR1 substrate	Glioma ERSR ind	TrxR1 inh	12-LOX inh
C/C(CCN1CCCc2nc(C)c(C)cc21)=N\O[C@@H](C)c1cc(-c2c(C)cc(C)cc2C)no1	/	.[15.3 µM]	/	.	/	/
Cc1ccc(C)n1C1C(=O)N(Cc2ccc(C(F)(F)F)cc2)c2ccc(Cl)cc21 (centres undefined)	/	/	/	/	/	10µM
O=S1(=O)CC(N2CCN(CCO)CC2)CN1Cc1cn(Cc2cccc(C(F)(F)F)c2)nn1 (centres undefined)	/	/	/	/	/	25.1µM
C[C@H]1COC(=O)[C@H](NC(=O)OCC2c3ccccc3-c3ccccc32)C/C=C\C[C@H](CC(=O)N(CCO)Cc2ccccc2)C(=O)N1	.	/	.	.	.	39.8µM
Cc1ccc(N2NC(=O)/C(=C\c3cc4c(cc3[N+](=O)[O-])OCO4)C2=O)cc1C	.	?	.	.	18µM	?
O=[N+]([O-])c1ccc(Sc2ncccn2)c([N+](=O)[O-])c1	.	.	.	.	?	.
CCOC(=O)/C(=C\Nc1ccccc1C(F)(F)F)Sc1ncc(C(F)(F)F)cc1Cl	.	.	.	.	.	.
CCCCCNc1ncnc2c1CN(C1CCCNCC1)C(=O)CN2C (centres undefined)	/	/	/	/	/	.[6.33 µM]
CCCCN(CC)C(=O)c1ccc(-c2ccccc2)cc1	.	.	.	.	.	.
O=S(=O)(NCCC1=CCCCC1)c1cccc2nsnc12	.	8.9µM	.	.	.	.
Cc1ccccc1-c1nccc(NCCN2CCOCC2)n1	/	/	/	.	/	40µM
Cc1ccc(S(=O)(=O)N(C)C)cc1NC(=O)COC(=O)c1sc2cc(Cl)ccc2c1Cl	.	.	.	.	35µM	.
CCOC(=O)c1ccc(N2C(=O)c3n[nH]c(C)c3C2c2ccc(F)cc2)cc1 (centres undefined)	/	/	/	/	/	.
CN1C2C=C3C(C#N)=C(N)C(C#N)(C#N)[C@@H](c4ccsc4)[C@@H]3C1CC2 (some centres undefined)	.	.	.	.	.	/
COc1ccc(CNc2ncnc3c2cnn3-c2ccc(C)c(C)c2)cc1	.	.	.	.	.	.
O=C(c1ccc2nc(-c3ccco3)c(-c3ccco3)nc2c1)N1CCN(c2ncccn2)CC1	.	.	.	.	13µM	?
CC(=O)c1ccc(OCc2cc(C(=O)N3CCCCCCC3)no2)cc1	.	5µM	.	.	.	.
O=C(COC(=O)c1c2c(nc3ccccc13)/C(=C/c1ccco1)CC2)NC1CCCC1	.	?	.	.	?	25.1µM
O=C1c2[nH]nc(-c3ccccc3O)c2C(c2cccc(O)c2)N1Cc1ccco1 (centres undefined)	.	.	.	.	.	.
CCOC(=O)C(=NC1CCCCC1)NNc1cccc(C(F)(F)F)c1	.	.	.	.	.	50.1µM
Cc1ccc(S(C)(=O)=O)cc1C(=O)NCc1coc(-c2cccs2)n1	/	/	/	/	/	.
Cc1cccc(N2CCN(c3ccc4cc(S(=O)(=O)N5CCC(C)CC5)ccc4n3)CC2)c1C	.	.	.	.	.	50.1µM
CN(C)S(=O)(=O)c1ccc2oc(SC(C(=O)N3CCCC3)c3ccccc3)nc2c1 (centres undefined)	/	/	/	/	/	.
COC(=O)[C@H]1CN(C(=O)c2ccccc2)C(=O)N1	.	.	.	.	.	.
Cc1cc(C(=O)c2ccc(Cl)cc2)c(NC(=O)CCl)s1	.	.	.	?	3.98µM	.
SMILES	IDH1 R132H inh	Anesthetic bind	TrxR1 substrate	Glioma ERSR ind	TrxR1 inh	12-LOX inh
Cc1ccn(CCC(=O)O)n1	.	.	.	.	.	.
CNC(=S)N/N=C1\CC(c2ccccc2)Oc2ccccc21 (centres undefined)	.	.	.	.	.	39.8µM
COC(=O)CSc1nnc([C@H](Cc2ccccc2)NC(=O)OC(C)(C)C)o1	.	.	.	.	.	.
Cc1cnc(-n2ncc(C(=O)NCCN3CCOCC3)c2C(C)C)nc1-c1ccc(F)cc1	/	/	/	.	/	.
CCOc1ccccc1C(C(=O)O)N1CCN(Cc2csc(C)n2)CC1 (centres undefined)	/	/	/	/	/	.
CCN(C(=O)COC(=O)/C=C/c1ccco1)c1c(N)n(Cc2ccccc2)c(=O)[nH]c1=O	.	/	.	.	50.1µM	.
CCC(=O)N(C1CCOCC1)C1CCN(S(=O)(=O)c2ccc(C(C)C)cc2)CC1	/	/	/	/	/	.
